# “And” between values parts separate entries of the source, which are not always exact repeats. Equal values may be shown once. Inconclusive results are not listed. A call without a number means that no potency is given here. The source made the active and inactive calls. Calls come from the whole dose curve.
# Assay: Nuclear factor erythroid 2-related factor 2/antioxidant responsive element (Nrf2/ARE) small molecule agonists: luciferase reporter gene qHTS assay in human keratinocytes (AID 1919969); note: nearly all actives have a fitted effect of over 35% in size
# Potency is the fitted concentration of half-maximal effect.
row,SMILES,Potency
1,CC(=O)CC(=O)Nc1ccccc1C,inactive
2,O=C(Nc1ccc([N+](=O)[O-])cc1Cl)c1cc(Cl)ccc1O,34.4 µM (active) and 41.1 nM (active)
3,CCCCC(CC)COC(=O)CC(C(=O)OCC(CC)CCCC)S(=O)(=O)O (stereo not drawn),inactive

# Source: PubChem BioAssay (Tox21)
